From PubChem BioAssay AID598 (SRMLSC, 2007)
Out of some 85,000 compounds screened, about 5,100 (6%) were called active. What follows is part of a selection rich in actives, with near analogues and random picks from the rest. Unmarked numbers belong to inactive results.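 How the source made its calls: active means viability at or below 40%; inactive means viability above 40%.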

Assay: proliferation blockers of H69AR lung cancer cells, primary screen, cell-based, human, 86K library (AID 598);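 further: multidrug resistant small cell line overexpressing MRP-1 efflux transporter; 100% = mean luminescence of untreated control wells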
Details: H69AR lung tumor viability, ATP luminescence, 72 h; at 10 µM; hits give low values

Row | Compound | viability
1 | CC1(C)C2CCC13CS(=O)(=O)NC3C2 (stereo unspecified) | 91.1%
2 | O=S(=O)(O)c1nc2ccccc2n1Cc1ccc(Cl)cc1 | 86.1%
3 | O=C(CO/N=C/c1ccccc1O)NNC(=O)c1ccccc1Cl | 102%
4 | CCOC(=O)CSC1=C(C#N)C(c2ccco2)C(C(=O)OCc2ccccc2)=C(C)N1 (stereo unspecified) | 22.2% (active)
5 | CCOC(=O)NCc1ccc2c(c1)OCO2 | 113%
6 | COc1ccc(-n2ncc3c(N4CCc5ccccc54)ncnc32)cc1 | 43.4%
7 | COCCNS(=O)(=O)c1cc(Br)ccc1OC | 106%
8 | Cc1nnc(SCC(=O)N2CCc3ccccc3C2)s1 | 85.3%
9 | Clc1ccc(C2CC(c3cccs3)n3ncnc3N2)cc1Cl (stereo unspecified) | 35.8% (active)
10 | CCCCNC(=O)CSc1nc2n[nH]c(C)c2c(=N)n1-c1cccc(Cl)c1C | 15.5% (active)
11 | Cc1ccc(-n2cc3ccc([N+](=O)[O-])cc3n2)cc1 | 76.8%
12 | COc1cc2c(cc1OC)C(c1ccc(C)o1)CC(=O)N2 (stereo unspecified) | 85.8%
13 | C=CCc1ccc(OCCOc2cccc(/C=N/n3cnnc3)c2)c(OC)c1 | 80.3%
14 | O=C(CN1CCN(C(=O)c2ccco2)CC1)Nc1ccc2c(c1)OCO2 | 110%
15 | COc1ccccc1NC(=O)C1=C(C)Nc2nnnn2C1c1cccc(Br)c1 (stereo unspecified) | 45.1%
16 | O=C(c1cn(-c2ccccc2)nc1-c1cccnc1)N1CCCCC1 | 90.8%
17 | Cc1cccc(-n2c(N)c(C(=O)N3CCN(C)CC3)sc2=S)c1 | 94.4%
18 | N#C/C(=C(\O)CCl)c1nnc2n1CCCCC2 | 26.2% (active)
19 | COC(=O)c1ccc(CSc2ccc3nnc(-c4ccccc4)n3n2)o1 | 71.6%
20 | Cn1c(SCC(=O)NC2CCCCC2)nnc1-c1cc2ccccc2o1 | 91%
21 | O=C(Nc1ncc2c(n1)CC(c1ccco1)CC2=O)c1ccc(Cl)cc1 (stereo unspecified) | 80.7%
22 | NC(=O)C1(N2CCCCC2)CCN(C2CC(=O)N(Cc3ccc(N4CCCC4=O)cc3)C2=O)CC1 (stereo unspecified) | 100%
23 | CCOc1cc(-c2cc(-c3ccc(OC)cc3)nc(N)c2C#N)ccc1O | 51%
24 | O=C(CC(NCCN1CCOCC1)C(=O)O)Nc1cccc(Cl)c1 (stereo unspecified) | 94.2%
25 | COc1ccc(CCn2c(-c3ccco3)nc3nc4ccccc4nc32)cc1OC | 55.4%
26 | Cc1ccc(C2CC(=O)NC(SCC(=O)OCc3ccccc3)=C2C#N)o1 (stereo unspecified) | 24.4% (active)
